Data: PubChem BioAssay (Tox21)
Where “and” joins values, the source holds several entries; their conditions need not be identical. Equal entries are not always repeated. Records with an inconclusive call do not appear. Calls of active or inactive are those of the source. Unless noted, calls follow the shape of the dose curve; as a rule, active = well fitted curve in the direction sought with a large enough effect in the repeat runs; inconclusive = weak or mixed curves; inactive = no such curve, though single readings can be large; an effect the other way counts as inactive or inconclusive.

Experiments:
[1] = qHTS assay for small molecules that induce genotoxicity in human embryonic kidney cells expressing luciferase-tagged ATAD5 (AID 651632); also: nearly all actives have a fitted effect of over 15% in size; also: potency is read from the fitted curve at half-maximal effect
Outline: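 Luminescent reporter readout, HEK293T ATAD5-luc line: 16 hr drug exposure (37C, 5% CO2) followed by Amplite, 30 min RT.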

[2] = qHTS assay for small molecule agonists of the p53 signaling pathway - cell viability (AID 651633; calls by dose curve; also: nearly all actives have a fitted effect of over 30% in size; also: potency is read from the fitted curve at half-maximal effect)
Outline: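 Viability counter-read: CellTiter-Glo luminescence (30 min, room temperature) in the same p53RE-bla plates. These plates had been exposed to compounds for 16 h at 37 C.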

[3] = qHTS assay for small molecules that induce genotoxicity in human embryonic kidney cells expressing luciferase-tagged ATAD5 - cell viability (AID 651634; calls by dose curve; also: nearly all actives have a fitted effect of over 25% in size; also: potency is read from the fitted curve at half-maximal effect)
Outline: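 Viability read: CellTiter-Fluor fluorescence, 30 min at 37C. Cells: HEK293T, luciferase-tagged ATAD5. Exposure: 15.5 hr, 37C, 5% CO2, compound or DMSO vehicle.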

[4] = qHTS assay for small molecule disruptors of the mitochondrial membrane potential - cell viability (AID 720634; calls by dose curve; also: nearly all actives have a fitted effect of over 20% in size; also: potency is read from the fitted curve at half-maximal effect)
Outline: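 HepG2, 1 hr compound, 37 C. ATP luminescence via CellTiter-Glo, 30 min RT, same well as m-MPI.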

[5] = qHTS assay to test for compound auto fluorescence at 590 nm (red) in HepG2 cells (AID 720674)
Outline: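 1 hr compound incubation on HepG2 cells, 37 C, 5% CO2; plate read ex 540 nm / em 590 nm; intensities reported as Rose Bengal sodium equivalents.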

[6] = qHTS assay to test for compound auto fluorescence at 535 nm (green) in HepG2 cells (AID 720675)
[7] = qHTS assay to test for compound auto fluorescence at 460 nm (blue) in HEK293 cells (AID 720678)
Outline: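 HEK293 cells (2,000 per well, medium with 10% dialyzed FBS) attached for 4-5 hr at 37C, then received compound and stood overnight at 37C, 5% CO2. Blue fluorescence was read at Ex/Em 405/460 nm and expressed relative to triamterene.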

[8] = qHTS assay to test for compound auto fluorescence at 590 nm (red) in HEK293 cells (AID 720679)
Outline: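 HEK293 cells (2,000/well, medium with 10% dialyzed FBS) attached for 4-5 hr at 37C, received 23 nL compound and were incubated overnight at 37C, 5% CO2. Red fluorescence was then read at 540/590nm Ex/Em, referenced to Rose Bengal sodium.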

[9] = qHTS assay to test for compound auto fluorescence at 535 nm (green) in HEK293 cells (AID 720680)
[10] = qHTS assay to test for compound auto fluorescence at 460 nm (blue) in HEK293 cell free culture (AID 720681)
Outline: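 Blue fluorescence (Ex 405/Em 460 nm, triamterene-equivalent) was read immediately after pin transfer of compound or DMSO into medium (DMEM, 10% FBS) without cells.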

[11] = qHTS assay to test for compound auto fluorescence at 535 nm (green) in HEK293 cell free culture (AID 720682)
Outline: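 Green-channel intensity (Ex/Em 485/535 nm) was recorded from compound-treated wells containing only DMEM with 10% FBS. Fluorescein provided the equivalency standard.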

[12] = qHTS assay to test for compound auto fluorescence at 590 nm (red) in HEK293 cell free culture (AID 720683)
Outline: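 Red-channel autofluorescence of compounds in culture medium (DMEM, 10% FBS), no cells, measured at 540/590 nm. Rose Bengal sodium is the reference fluorophore for equivalence.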

[13] = qHTS assay to test for compound auto fluorescence at 590 nm (red) in HepG2 cell free culture (AID 720684)
Outline: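 Steps: dispense MEM/10% FBS medium, no cells; pin compound or DMSO vehicle; read red channel, Ex/Em 540/590 nm. Output given as Rose Bengal sodium equivalents.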

[14] = qHTS assay to test for compound auto fluorescence at 460 nm (blue) in HepG2 cell free culture (AID 720685)
Outline: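 Compound (23 nL) or DMSO pinned into cell-free MEM with 10% FBS; blue fluorescence read at 405/460 nm excitation/emission, expressed as auto-fluorescence equivalency to triamterene.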

[15] = qHTS assay to test for compound auto fluorescence at 535 nm (green) in HepG2 cell free culture (AID 720686)
[16] = qHTS assay to test for compound auto fluorescence at 460 nm (blue) in HepG2 cells (AID 720687)
Outline: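 Blue-channel autofluorescence (Ex/Em 405/460 nm, triamterene-equivalent) was measured after 1 hr compound exposure at 37 C, 5% CO2. Cells were HepG2, plated overnight at 37 C in MEM plus 10% FBS.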

[17] = target: Glucocorticoid receptor (Homo sapiens) (UniProt P04150); assay: qHTS assay to identify small molecule agonists of the glucocorticoid receptor (GR) signaling pathway (AID 720691; active = well fitted activation curve with a large enough effect in the signal ratio in the repeat runs, not every such curve was filed as active; the % refers to the signal ratio)
Chain of Glucocorticoid receptor (Homo sapiens) (P04150 whole entry, looked up): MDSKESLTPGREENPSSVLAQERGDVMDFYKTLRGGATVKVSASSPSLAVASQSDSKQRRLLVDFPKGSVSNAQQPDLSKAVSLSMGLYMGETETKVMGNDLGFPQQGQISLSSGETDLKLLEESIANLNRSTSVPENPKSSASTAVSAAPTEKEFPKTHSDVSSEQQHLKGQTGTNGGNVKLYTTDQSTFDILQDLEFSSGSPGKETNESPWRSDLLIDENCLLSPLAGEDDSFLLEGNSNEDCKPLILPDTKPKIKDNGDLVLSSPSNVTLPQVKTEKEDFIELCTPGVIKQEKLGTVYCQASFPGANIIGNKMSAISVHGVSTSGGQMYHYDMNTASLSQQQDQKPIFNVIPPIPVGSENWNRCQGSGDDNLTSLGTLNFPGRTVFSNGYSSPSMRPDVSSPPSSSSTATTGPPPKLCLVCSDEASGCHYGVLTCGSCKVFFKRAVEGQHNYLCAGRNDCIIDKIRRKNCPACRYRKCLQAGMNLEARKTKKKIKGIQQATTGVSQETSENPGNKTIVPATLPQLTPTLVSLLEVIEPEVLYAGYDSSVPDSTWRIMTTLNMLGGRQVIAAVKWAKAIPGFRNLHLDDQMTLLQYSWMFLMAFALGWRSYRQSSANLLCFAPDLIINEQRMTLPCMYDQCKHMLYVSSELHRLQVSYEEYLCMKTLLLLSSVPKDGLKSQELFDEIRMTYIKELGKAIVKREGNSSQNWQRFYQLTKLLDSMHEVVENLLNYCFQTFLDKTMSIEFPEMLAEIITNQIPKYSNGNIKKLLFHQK
Outline: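 qHTS in GR-bla HeLa cells: 4 h settling at 37 C/5% CO2, 18 h compound incubation at 37 C, 2 h LiveBLAzer B/G FRET substrate at room temperature, fluorescence intensity measured.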

[18] = target: Glucocorticoid receptor (Homo sapiens) (UniProt P04150); assay: qHTS assay to identify small molecule antagonists of the glucocorticoid receptor (GR) signaling pathway (AID 720692; active = well fitted inhibition curve with a large enough effect in the signal ratio in the repeat runs, not every such curve was filed as active; the % refers to the signal ratio)
Outline: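 Inhibition of glucocorticoid signalling is measured in HeLa cells with a GRE-controlled beta-lactamase reporter; cells are co-treated with compound and 5 nM dexamethasone (final) for 18 h before FRET substrate readout.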

[19] = qHTS assay for small molecule disruptors of the mitochondrial membrane potential (AID 720635); also: potency is read from the fitted curve at half-maximal effect
Outline: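 Mitochondrial membrane potential tracked with Mito-MPS dye, red aggregates (ex 540/em 590 nm) against green monomers (ex 490/em 535 nm). Compound treatment 1 hr at 37C, dye 30 min in HepG2.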

Measured: Potency

CCCCC(C#N)(Cn1cncn1)c1ccc(Cl)cc1 (centres undefined)
not listed: [19]
inactive: all other assays above

CCC/C=N/O
not listed: [13]
inactive: all other assays above

CCCCCCCCCCCCCl
not listed: [13] | [19]
inactive: all other assays above

Nc1ccc([N+](=O)[O-])cc1N
active: [3] 54.4 µM
not listed: [17] | [18] | [19]
inactive: all other assays above

CCOC(=O)c1ccccc1N
not listed: [19]
inactive: all other assays above

CN(C)c1ccccc1
not listed: [13]
inactive: all other assays above

CC1(C)Cc2cccc(O)c2O1
not listed: [13] | [17] | [18]
inactive: all other assays above

CCCCCCCC[N+](C)(CCCCCCCC)CCCCCCCC
active: [2] 10.8 µM and 24.4 µM and 24.3 µM | [3] 21.6 µM and 19.3 µM | [4] 27.3 µM and 54.5 µM
not listed: [17] | [18] | [19]
inactive: all other assays above

ClC(Cl)=C(Cl)C(Cl)=C(Cl)Cl
not listed: [19]
inactive: all other assays above

CSc1nc(NC(C)C)nc(NC(C)C)n1
not listed: [17] | [18] | [19]
inactive: all other assays above

O=C1CCCO1
not listed: [13]
inactive: all other assays above

N#Cc1c(Cl)c(Cl)c(Cl)c(C#N)c1Cl
active: [1] 424 nM and 864 nM | [2] 6.73 µM and 9.69 µM | [3] 30 µM and 8.63 µM | [4] 19 µM and 21.7 µM | [19] 3.37 µM and 27.3 µM
not listed: [5] | [13] | [17] | [18]
inactive: all other assays above
